The source made the active and inactive calls.

For one test, the target named is Albumin (Bos taurus) (UniProt P02769). As to the kind of experiment: bovine serum albumin binders on microarray, profiling panel, artefact control for SMM control protein annotation, biochemical, small-molecule microarray, Alexa647 label, 635/667 nm fluorescence (AID 1118).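 Further: score merges 667 nm emission intensity and signal-to-noise per printed compound spot.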 To be noted: BSA-A647 binding, fluorescence 635 nm, higher = more signal.
Albumin (Bos taurus), sequence (P02769 whole entry, looked up): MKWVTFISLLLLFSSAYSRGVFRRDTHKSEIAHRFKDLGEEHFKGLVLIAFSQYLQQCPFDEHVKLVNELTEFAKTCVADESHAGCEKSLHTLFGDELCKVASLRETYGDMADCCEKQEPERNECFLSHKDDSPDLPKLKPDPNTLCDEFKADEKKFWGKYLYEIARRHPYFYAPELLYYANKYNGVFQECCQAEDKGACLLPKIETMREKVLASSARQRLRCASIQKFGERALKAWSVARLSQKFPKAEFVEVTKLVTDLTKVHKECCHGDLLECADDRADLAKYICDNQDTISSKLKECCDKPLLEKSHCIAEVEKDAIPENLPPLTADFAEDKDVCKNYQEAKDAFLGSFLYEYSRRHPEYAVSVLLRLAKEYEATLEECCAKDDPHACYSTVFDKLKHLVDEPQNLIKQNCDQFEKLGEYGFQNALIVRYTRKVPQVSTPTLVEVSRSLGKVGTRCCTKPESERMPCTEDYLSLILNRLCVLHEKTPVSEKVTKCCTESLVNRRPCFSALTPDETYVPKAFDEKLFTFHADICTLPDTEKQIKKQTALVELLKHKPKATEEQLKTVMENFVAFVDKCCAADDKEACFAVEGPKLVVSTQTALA
A short description of test [1]: small-molecule microarray binders of probe aXIP, primary screen, biochemical, NeuroSMM set, 635/667 nm fluorescence (AID 1119).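 Further: probe is the protein aXip251-270 applied at 1 µg/mL to compound-printed slides; binding of probe to printed compounds measured as 667 nm fluorescence plus signal to noise.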 To be noted: higher = more signal, called active from +8 up or from −8 down.
A short description of test [2]: small-molecule binders of probe aNOTCH3, primary screen, biochemical, small-molecule microarray, 635/667 nm fluorescence (AID 1120).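 Further: probe is a biotin-tagged antibody raised against NOTCH3 rather than NOTCH3 protein; score merges spot fluorescence near 667 nm with spot signal to noise.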 To be noted: higher = more signal.
Test [3] can be described thus: small-molecule binders of probe aNOTCH2, primary screen, biochemical, small-molecule microarray, 635/667 nm fluorescence (AID 1121).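 Further: score merges feature fluorescence read at 667 nm with its signal to noise.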 To be noted: higher = more signal.
Test [4] deals with Carbonic anhydrase 2 (Homo sapiens) (UniProt P00918). As to the kind of experiment: CAII small-molecule binders, profiling panel, biochemical, small-molecule microarray, Alexa647-labelled CAII (AID 1122). To be noted: CAII-A647 binding fluorescence, higher = more signal.
The nature of test [5]: COS7 lysate on small-molecule microarray, probe aHis, 635 nm (AID 1123).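 Further: z-score combines 667nm fluorescence intensity with signal-to-noise per printed compound spot.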 To be noted: COS7 cell lysate, fluorescence, higher = more signal.
Test [6] can be described thus: compound binding in COS7 lysate, probe aLAP1, primary screen, cell lysate, small-molecule microarray (AID 1124).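 Further: lysate comes from COS7 cells expressing LAP1 and is applied at 0.3 µg/mL; score merges spot fluorescence near 667 nm with signal-to-noise over triplicate slides.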 To be noted: probe aLAP1, fluorescence, higher = more signal.
The next test relates to Sam68 (KHDRBS1). The experiment in a line: Sam68 small-molecule binders, primary screen, biochemical, small-molecule microarray, 635 nm fluorescence (AID 1125).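 Further: score merges 667 nm channel intensity with signal to noise over triplicate slides.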 To be noted: small-molecule microarray binding, higher = more signal.
Test [7] has as its system Chordin-like protein 2 (CHRDL2). The experiment in a line: CHRDL2 small-molecule binders, primary screen, biochemical, small-molecule microarray, 635 nm fluorescence (AID 1126).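 Further: printed compound slides probed with Chrdl2 protein at 4 µg/mL for 1 h at 4 C; score merges 667 nm emission intensity with signal to noise over three replicate slides.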 To be noted: small-molecule microarray binding, fluorescence 635 nm; higher = more signal.
Test [8] deals with Concanavalin-A (Canavalia ensiformis) (UniProt P02866). As to the kind of experiment: ConA small-molecule binders, primary screen, artefact control for SMM control protein annotation, biochemical, small-molecule microarray, Alexa647 label, 635 nm (AID 1127).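 Further: z combines 667 nm emission intensity with signal-to-noise across three replicate slides.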 To be noted: ConA-A647 binding fluorescence, higher = more signal.
Concanavalin-A (Canavalia ensiformis), sequence (P02866 whole entry, looked up): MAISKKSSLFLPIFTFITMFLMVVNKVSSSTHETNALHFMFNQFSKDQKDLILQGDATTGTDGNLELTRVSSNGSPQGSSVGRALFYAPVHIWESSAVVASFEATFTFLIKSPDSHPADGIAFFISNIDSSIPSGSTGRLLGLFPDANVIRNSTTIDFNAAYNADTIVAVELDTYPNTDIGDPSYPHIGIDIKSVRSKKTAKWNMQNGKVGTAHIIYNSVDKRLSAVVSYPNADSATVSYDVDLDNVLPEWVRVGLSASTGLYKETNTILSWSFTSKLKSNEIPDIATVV
Test [9] is described as follows: anti-His antibody binders, primary screen, artefact control for SMM control protein annotation, biochemical, small-molecule microarray, 635 nm fluorescence (AID 1128).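 Further: score merges feature fluorescence with signal-to-noise for each printed compound spot.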 To be noted: anti-His Alexa647 antibody binding, higher = more signal.
The test system of test [10] is Human papillomavirus type 1a E7 protein (residues 1-88). As to the kind of experiment: HPV1a E7 small-molecule binders, primary screen, biochemical, small-molecule microarray, residues 1-88, 635 nm (AID 1129). To be noted: small-molecule microarray binding, fluorescence 635 nm; higher = more signal.
Test [11] addresses Focal adhesion kinase 1 (Homo sapiens) (UniProt Q05397). The experiment in a line: small-molecule microarray binders of FAK, primary screen, biochemical, 635/667 nm fluorescence, BSA, DTT (AID 1130).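 Further: composite of spot emission at 667 nm and signal to noise over triplicate slides.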 To be noted: PTK2 binding, 635 nm fluorescence, higher = more signal.
For test [12], the system named is Fibrinogen (Alexa647-labelled). As to the kind of experiment: fibrinogen binders on compound microarrays, profiling panel, artefact control for SMM control-protein annotation, biochemical, small-molecule microarray, 635/667 nm fluorescence (AID 1131).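 Further: z-score merges 667 nm fluorescence with per-spot signal-to-noise over triplicate slides.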 To be noted: fibrinogen-A647 binding fluorescence, higher = more signal.
For test [13], the target named is Follistatin (Homo sapiens) (UniProt P19883). As to the kind of experiment: follistatin binders on small-molecule microarrays, primary screen, biochemical, small-molecule microarray, 635/667 nm fluorescence (AID 1132). To be noted: FST binding, 635 nm fluorescence, higher = more signal.
Follistatin (Homo sapiens), sequence (P19883 whole entry, looked up): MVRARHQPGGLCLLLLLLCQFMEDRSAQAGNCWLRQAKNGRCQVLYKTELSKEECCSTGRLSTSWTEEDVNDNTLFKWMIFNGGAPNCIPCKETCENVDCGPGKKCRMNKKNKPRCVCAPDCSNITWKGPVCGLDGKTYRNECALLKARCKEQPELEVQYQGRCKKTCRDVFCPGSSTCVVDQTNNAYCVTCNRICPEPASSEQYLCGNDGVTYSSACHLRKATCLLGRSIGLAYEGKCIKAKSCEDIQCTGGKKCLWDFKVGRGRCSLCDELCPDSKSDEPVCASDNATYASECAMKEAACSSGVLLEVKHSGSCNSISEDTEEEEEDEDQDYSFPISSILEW
The target in test [14] is Fibroblast growth factor 2 (Homo sapiens) (UniProt P09038). As to the kind of experiment: FGF2 binders on small-molecule microarrays, primary screen, biochemical, small-molecule microarray, 635/667 nm fluorescence (AID 1133). To be noted: small-molecule microarray binding, FGF2, fluorescence 635/667; higher = more signal.
Fibroblast growth factor 2 (Homo sapiens), sequence (P09038 whole entry, looked up): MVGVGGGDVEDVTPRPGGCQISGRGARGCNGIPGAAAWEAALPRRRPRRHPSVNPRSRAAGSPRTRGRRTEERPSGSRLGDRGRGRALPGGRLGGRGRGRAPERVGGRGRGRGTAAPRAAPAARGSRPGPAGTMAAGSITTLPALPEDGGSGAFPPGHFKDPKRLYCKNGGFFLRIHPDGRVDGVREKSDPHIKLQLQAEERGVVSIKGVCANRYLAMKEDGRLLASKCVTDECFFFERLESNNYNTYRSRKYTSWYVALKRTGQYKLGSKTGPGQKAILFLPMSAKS
Test [15] is described as follows: mitochondrial membrane potential change in A549 cells, profiling panel, cell-based, JC-1 fluorescence, basal, 24 h, 100 nL (AID 1138).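 Further: A549 lung adenocarcinoma cells under basal conditions with no added stimulus; test concentration not given here.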 To be noted: higher = more signal.
In the next test the test system is Lefty1. As to the kind of experiment: Lefty1 binders on small-molecule microarrays, primary screen, biochemical, small-molecule microarray, 635/667 nm fluorescence (AID 1139). To be noted: small-molecule microarray binding, fluorescence 635/667; higher = more signal.
For test [16], the system named is wheat germ agglutinin (Triticum aestivum), Alexa647-labelled. The experiment in a line: wheat germ agglutinin binders on compound microarrays, profiling panel, artefact control for SMM control-protein annotation, biochemical, small-molecule microarray, 635/667 nm fluorescence (AID 1140).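 Further: score merges 667 nm feature emission with signal to noise over triplicate slides.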 To be noted: WGA-A647 binding, 635 nm fluorescence, higher = more signal.
Test [17] concerns the target Luciferin 4-monooxygenase (Photinus pyralis) (UniProt P08659). The experiment in a line: firefly luciferase enzyme inhibitors, primary screen, biochemical, luminescence, purified enzyme, 2006 set (AID 1141).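 Further: cell-free assay with purified firefly luciferase at 100 ng per well in PBS; test concentration not given here.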 To be noted: SteadyGlo luminescence, 30 min, higher = more signal, called active from +8 up or from −8 down.

Focal adhesion kinase 1 (Homo sapiens), sequence (Q05397 whole entry, looked up): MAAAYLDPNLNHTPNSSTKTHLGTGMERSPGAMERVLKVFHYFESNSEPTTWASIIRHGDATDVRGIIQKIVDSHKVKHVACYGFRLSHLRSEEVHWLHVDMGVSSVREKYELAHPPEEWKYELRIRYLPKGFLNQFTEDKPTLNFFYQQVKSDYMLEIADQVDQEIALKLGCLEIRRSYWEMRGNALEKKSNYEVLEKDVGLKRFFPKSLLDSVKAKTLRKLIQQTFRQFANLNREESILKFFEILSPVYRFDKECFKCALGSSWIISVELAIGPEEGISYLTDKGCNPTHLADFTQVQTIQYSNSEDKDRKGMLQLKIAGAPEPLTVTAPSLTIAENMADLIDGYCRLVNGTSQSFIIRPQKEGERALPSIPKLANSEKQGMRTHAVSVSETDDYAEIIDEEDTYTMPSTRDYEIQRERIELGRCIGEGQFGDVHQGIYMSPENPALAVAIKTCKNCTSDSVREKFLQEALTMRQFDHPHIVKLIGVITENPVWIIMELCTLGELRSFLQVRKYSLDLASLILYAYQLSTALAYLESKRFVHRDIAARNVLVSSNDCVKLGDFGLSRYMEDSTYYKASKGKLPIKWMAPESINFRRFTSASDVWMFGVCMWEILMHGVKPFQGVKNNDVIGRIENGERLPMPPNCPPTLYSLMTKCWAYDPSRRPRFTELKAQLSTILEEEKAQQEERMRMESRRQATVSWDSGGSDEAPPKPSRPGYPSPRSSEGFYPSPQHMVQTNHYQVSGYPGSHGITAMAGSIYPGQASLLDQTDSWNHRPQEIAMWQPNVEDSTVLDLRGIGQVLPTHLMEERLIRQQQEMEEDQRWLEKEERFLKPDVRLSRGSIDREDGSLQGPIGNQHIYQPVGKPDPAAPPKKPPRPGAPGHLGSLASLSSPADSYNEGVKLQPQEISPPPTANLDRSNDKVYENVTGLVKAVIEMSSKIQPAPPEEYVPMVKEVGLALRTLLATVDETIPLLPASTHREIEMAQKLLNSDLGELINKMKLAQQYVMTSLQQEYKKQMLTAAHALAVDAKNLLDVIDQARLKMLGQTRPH
Luciferin 4-monooxygenase (Photinus pyralis), sequence (P08659 whole entry, looked up): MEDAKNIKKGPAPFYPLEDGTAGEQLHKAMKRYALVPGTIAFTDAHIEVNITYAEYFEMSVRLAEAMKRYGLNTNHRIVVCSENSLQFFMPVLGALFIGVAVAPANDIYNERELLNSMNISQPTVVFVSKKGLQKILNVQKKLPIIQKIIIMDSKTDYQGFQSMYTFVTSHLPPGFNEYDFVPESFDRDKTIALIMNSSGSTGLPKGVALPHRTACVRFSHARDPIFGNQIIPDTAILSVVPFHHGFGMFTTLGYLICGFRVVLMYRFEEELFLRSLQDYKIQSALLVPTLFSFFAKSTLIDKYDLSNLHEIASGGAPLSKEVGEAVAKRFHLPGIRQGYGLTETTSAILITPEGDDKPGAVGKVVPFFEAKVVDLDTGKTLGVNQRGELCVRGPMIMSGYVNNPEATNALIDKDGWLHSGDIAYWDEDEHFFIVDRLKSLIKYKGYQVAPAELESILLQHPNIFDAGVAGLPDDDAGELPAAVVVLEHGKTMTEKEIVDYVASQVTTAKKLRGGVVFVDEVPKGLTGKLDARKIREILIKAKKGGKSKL

Take `CCOC(=O)[C@H]1[C@@H]2C(=O)N3CCC[C@H]3[C@H](O[Si](C(C)C)(C(C)C)C(C)C)[C@H]2C=C2CCN(S(=O)(=O)c3ccc(C)cc3)C[C@H]21`: the composite z-score with Albumin (Bos taurus) is 0.603; in test [2], 0.0208; in test [3] it was -0.112; in [4] it was 0.481; in [5] it was 1.15; in test [6], 0.171. Also, the composite z-score in the test on Sam68 (KHDRBS1) is 1.3; in [7], 0.484; in test [8], 1.12; in test [9], 0.173; in test [10], 0.837; in [11], -0.268. Moreover, the composite z-score in [12] is 0.938; in test [13] it was 0.727; in test [14] it was 0.143; in the test on Lefty1, 0.672; in [16], 0.255. Moreover, in test [1], the composite Z-score was 0.156 (inactive). For the same compound, the z-score in test [15] is 1.8; in test [17], -0.404 (inactive).
As for `COC(=O)[C@@]1(Cc2ccccc2)[C@H]2c3cc(C(=O)N(C)C)n(CCc4ccc(O)c(OC)c4)c3C[C@H]2CN1C(=O)c1ccccc1`, the composite z-score with Albumin (Bos taurus) worked out at 0.374; in test [2], 0.742; in test [3] it was 0.401; in test [4], 0.126; in test [5], 0.316; in test [6] it was 0.638. In addition, the composite z-score stood at 0.169 with Sam68 (KHDRBS1); 0.314 in test [7]; 0.151 in test [8]; 0.964 in [9]; 0.88 in [10]; 0.0098 in test [11]. In addition, the composite z-score in test [12] was found to be 0.814; in test [13] it was 0.168; in test [14], 0.273; in the test on Lefty1 it was 0.0511; in test [16] it was 0.0048. Besides, the composite Z-score in [1] is -0.372 (inactive). Moreover, the z-score in test [15] is 0.153; in test [17] it was 0.554 (inactive).
Regarding `COC(=O)[C@H](Cc1ccccc1)N1CC(/C=C/C2CC2)=C[C@H]1[C@H](O)Cc1ccccc1`, the composite z-score with Albumin (Bos taurus) is 0.59; in test [2], -0.095; in test [3] it was -0.14; in test [4] it was 0.456; in test [5], 0.726; in test [6] it was 0.148. Moreover, the composite z-score with Sam68 (KHDRBS1) is 1.2; in test [7] it was 0.732; in test [8] it was 0.981; in test [9], -0.0173; in test [10] it was 0.921; in test [11], 0.437. Moreover, the composite z-score in [12] was 0.667; in [13] it was 0.582; in test [14], 0.526; in the test on Lefty1, 0.545; in test [16], 0.958. For the same compound, in test [1], the composite Z-score is -0.0662 (inactive). The values for the z-score in test [15] and in test [17] were -0.267 and -0.807 (inactive), respectively.
On to `O=C1NC(=O)C2C1C=CC(C(O)c1cccc3ccccc13)N2Nc1ccc(Cl)cc1Cl` (stereo not given), for which the composite z-score in the test with Albumin (Bos taurus) stood at 0.205; in test [2] it was 0.0496; in [3], 0.0915; in [4], 0.358; in test [5], 2.12; in test [6], 0.818. The composite z-score in the test with Sam68 (KHDRBS1) is 0.762; in test [7] it was -0.155; in test [8] it was 1.07; in test [9] it was 1.92; in test [10], 1.16; in test [11] it was 0.442. The composite z-score was 0.838 in test [12]; 0.425 in test [13]; -0.517 in test [14]; -0.734 in the test on Lefty1; 0.758 in [16]. The composite Z-score in test [1] was -0.288 (inactive). Moreover, the z-score in test [15] is -1.28; in [17] it was 0.0698 (inactive).
As to `COC(=O)c1c(CC[C@@H](CO)NC(=O)N[C@H](Cn2cc(C3(O)CCCCC3)nn2)C(C)C)oc(C(C)=O)c1C(=O)OC`, the composite z-score is -0.471 with Albumin (Bos taurus); 0.0282 in test [2]; -0.0878 in test [3]; 0.209 in test [4]; 0.32 in [5]; -0.0003 in test [6]. For the same compound, the composite z-score in the test on Sam68 (KHDRBS1) was 1.14; in test [7], 0.513; in [8], 1.16; in test [9] it was 1.56; in test [10] it was 0.737; in test [11] it was -0.0722. Further, the composite z-score in test [12] is 0.627; in [13], 1.23; in [14], 1.26; in the test with Lefty1, 1.23; in test [16], 0.947. Besides, the composite Z-score in test [1] is 0.183 (inactive). Besides, the z-score in test [15] was 0.131; in [17] it was -0.0595 (inactive).

Values taken from PubChem BioAssay.
